# Experimental data reported in PubChem BioAssay (NCI).
# This is part of a sample that, as a whole, favours compounds with a hit. Of some 83,000 tested, about 20% had one in any assay.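 Growth was measured after 48 h exposure to one concentration of compound in 96-well plates. Values under 10 count as active.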 Active and inactive are the calls of the source.
# Test system: HOP-92 NSCLC
# Assay: NCI-60 one-dose screen, 48 h (100 = growth as untreated, 0 = no growth, -100 = all killed)
# Conditions: 10 µM
# Method: Growth inhibition of the HOP-92 human Non-Small Cell Lung tumor cell line is measured as a screen for anti-cancer activity. Cells are grown in 96 well plates and exposed to the test compound for 48 hours. Compounds are tested at a single concentration, which is 10^-5 M for most compounds. The reported endpoint is percent growth (GI% or GIPRCNT), where numbers from 0 - 100% represent growth inhibition, and numbers from -100% - 0 represent cell death. For example, a value of 40 represents 60% growth inhibition. A value of 0 means no net growth occurred over the course of the experiment. A value of -40 indicates 40% of cells at the beginning of the experiment died by the end of the experiment. A value of -100 means all cells are dead at the end of the experiment.
# NCI-60 Human Tumor Cell Lines Screen was performed using the standard one-dose NCI protocol, which is described in more detail at https://dtp.cancer.gov/discovery_development/nci-60/default.htm.
# Compounds with GIPRCNT values below 10 were considered active. Activity score was based on GIPRCNT using the following formula: […]
# Score is 0 for GIPRCNT values of 100 or above, 50 for GIPRCNT values of 0, and 100 for GIPRCNT values of -100.
row,SMILES,growth
1,Nc1ncc(-c2ccc3ncnc(Nc4cccc(Cl)c4F)c3c2)cn1,31.3% (inactive)
2,CCOC(=O)c1c(N)c(C#N)cn1-c1cc(OC)c(OC)c(OC)c1,79.1% (inactive)
3,CCN(CC)c1ccc2c(c1)Oc1nc(N)c(C#N)c(N)c1C2Sc1ccc(F)cc1 (stereo not given),-36.7% (active)
4,O=C(/C=C/c1ccc(F)cc1)c1ccc(O)cc1,109% (inactive)
5,NC(N)=Nc1ccc(Oc2ccc(Nc3ccc(Cl)c(C(F)(F)F)c3)cc2)cc1,34.1% (inactive)
6,CN(C)CCNC(=O)c1ccc(-c2nc3ccc4[nH]ncc4c3c3c2COCC3)cc1,-24.1% (active)
7,Fc1ccc(-c2cc3nc(C(Cl)Cl)nc(-c4ccco4)n3n2)cc1,-15.1% (active)
8,C=C(C)[C@@H]1CC[C@]2(COCCCNCCC#N)CC[C@]3(C)[C@H](CC[C@@H]4[C@@]5(C)CC[C@H](OCCCNCCC#N)C(C)(C)[C@@H]5CC[C@]43C)[C@@H]12,49.7% (inactive)
9,Cc1cc(S(=O)(=O)N(C)C)cc(NCC(=O)NC(=O)NCC(C)C)c1C,84.5% (inactive)
10,COC(=O)C(Cc1ccccc1)Nc1nc(NC(Cc2ccccc2)C(=O)OC)nc(N2CCOCC2)n1 (stereo not given),119% (inactive)
11,CNC(=O)c1cc(-c2ccc(NC(=S)Nc3cc(C(F)(F)F)cc(C(F)(F)F)c3)cc2)nc2cccnc12,76.8% (inactive)
12,CS(=O)(=O)Nc1cc(-c2ccc3ncc(C#N)c(NCc4cccc(F)c4)c3c2)cnc1Cl,-15.7% (active)
13,COC(=O)C[Se]C(=O)Cc1c(C)n(C(=O)c2ccc(Cl)cc2)c2ccc(OC)cc12,53.2% (inactive)
14,C=C(C=O)[C@@H]1CC[C@]2(C)[C@H](CC=C3[C@H]4[C@@H](C)[C@H](C)CC[C@]4(C(=O)OC)CC[C@]32C)[C@@]1(C)CCC#N,-31.6% (active)
15,CCn1c(SCC(=O)Nc2cccc(C(=O)/C=C/c3ccc(Br)cc3)c2)nc2ccccc2c1=O,76.9% (inactive)
16,O=c1[nH]c(Sc2sc3ccc(Cl)cc3c2CBr)nc(=S)[nH]1,1.66% (active)
17,COc1cc(-c2nn(C(C)(C)C)cc2-c2ccnc(NCCCNS(=O)(=O)c3ccc(Cl)cc3)n2)ccc1Cl,48.6% (inactive)
18,O=C(NNc1nc2cc(F)ccc2n2c(CN3CCCC3)ccc12)c1cnccn1,18.2% (inactive)
19,COc1cc(/C=C2\C(=O)Nc3cc(Cl)ccc32)ccc1OCc1ccc(F)cc1,89.2% (inactive)
20,C=CCn1c(SCC(=O)Nc2ccc(C(=O)/C=C/c3ccc(Br)cc3)cc2)nnc1-c1c[nH]c2ccccc12,86.4% (inactive)

row,SMILES,growth
1,COc1cc(-c2nn(C(C)(C)C)cc2-c2ccnc(NCCCNS(=O)(=O)c3ccc(C)cc3)n2)ccc1Cl,70.2% (inactive)
2,CC1(C)CC[C@]2(C(=O)O)CC[C@]3(C)C(=CC[C@@H]4[C@@]5(C)CC/C(=N\OCCC#N)C(C)(C)[C@@H]5CC[C@]43C)[C@@H]2C1,123% (inactive)
3,O=[N+]([O-])c1cc(/C=N/Nc2nc(N/N=C/c3ccc(Cl)c([N+](=O)[O-])c3)nc(N3CCCCC3)n2)ccc1Cl,123% (inactive)
4,CC1(C)[C@@H](O)CC[C@]2(C)[C@H]3CC[C@@H]4[C@H]5[C@H](C(=O)/C=C\c6ccncc6)CC[C@]5(O)CC[C@@]4(C)[C@]3(C)CC[C@@H]12,91.9% (inactive)
5,CCc1nn2c(C)cc(C)nc2c1Cc1ccc(/C=C/CN2CCN(CCOCCOCCN3CCN(C/C=C/c4ccc(Cc5c(CC)nn6c(C)cc(C)nc56)cc4)CC3)CC2)cc1,-5.1% (active)
6,Oc1ccc(CSc2nnc(-c3ccc(Cl)cc3)n2-c2ccccc2)c2cccnc12,16.3% (inactive)
7,CNC(=O)c1cc(-c2ccc(NS(=O)(=O)c3ccc(C)cc3)cc2)nc2cccnc12,103% (inactive)
8,NS(=O)(=O)c1ccc(Nc2nc(Nc3ccccc3)nc3nnc(SCC(=O)NC4CCCCC4)n23)cc1,105% (inactive)
9,Cc1cc(C)n(C(=O)c2sc(=S)n(-c3ccccc3)c2N=Nc2c(N)n[nH]c2N)n1,114% (inactive)
10,COc1ccc(-c2nn(-c3ccc(S(C)(=O)=O)cc3)cc2/C=N/O)cc1,98.8% (inactive)
11,COc1cc(Nc2c(C#N)cnn3cc(-c4cnn(CC(C)(C)O)c4)cc23)ccc1Cl,58.1% (inactive)
12,COc1ccc(/C(N)=N/C(N)=N/c2nc3ccccc3s2)cc1,85.5% (inactive)
13,CC(C)(O)c1cncc(-c2ccc3ncnc(NCc4ccccc4)c3c2)c1,72.3% (inactive)
14,O=C(CSc1nc2ccccc2c(=O)n1-c1ccc(Cl)cc1)N/N=C/c1ccc(N2CCCCC2)cc1,62.3% (inactive)
15,N#Cc1cnc2ccc(-c3cnc(N)nc3)cc2c1N1CCc2cc(F)c(Cl)cc21,-19% (active)
16,Cc1cc2nc(C(Cl)Cl)nc(-c3cccs3)n2n1,-10.8% (active)
17,COc1ccc(S(=O)(=O)NCCCNc2nccc(-c3[nH]c(-c4ccccc4)nc3-c3ccc(Cl)c(O)c3)n2)cc1,114% (inactive)
18,N=c1c2cc(-c3ccccc3)oc2ncn1/N=C/c1ccc(Cl)cc1,105% (inactive)
19,CCOC(=O)C(=O)CC(=O)N1C(=S)NC(=O)C1CC(C)C (stereo not given),99.6% (inactive)
20,NC(N)=Nc1ccc(Oc2cccc(NC(N)=Nc3ccc(Br)c(C(F)(F)F)c3)c2)cc1,10.5% (inactive)
